Laboratory results: PubChem BioAssay (NCI)
“And” between values parts separate entries of the source, which are not always exact repeats. Equal values may be shown once. Compounds without any hit were thinned out: in the full panel of roughly 83,000, 20% have a hit.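 Percent growth is the endpoint: 0 to 100 indicates growth inhibition (40 means 60% inhibition), 0 means no net growth, and negative values indicate cell death.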 Unmarked numbers belong to inactive results. The source made the active and inactive calls. How the source made its calls: active means growth percent below 10; inactive means the rest.

Test system: MDA-MB-468 breast
Experiment: NCI-60 one-dose screen, 48 h (100 = growth as untreated, 0 = no growth, -100 = all killed)
Details: 10 µM unless noted

C=CCN1C(=O)/C(=C\c2ccc3c(c2)CCC3)SC1=S
growth: 116%

NS(=O)(=O)c1ccc(Nc2nc3n[nH]c(Nc4ccccc4)c3c(=O)[nH]2)cc1
growth: 108%

COc1ccc(C2(O)CCCCC2)cc1
growth: 95.2%

O=[N+]([O-])c1ccc(N/N=C\c2ccccc2[N+](=O)[O-])nc1
growth: 114%

CSc1nc2c(c(=O)n1C)C1(C(=O)N(Cc3ccccc3)c3ccccc31)c1c(nc(SC)n(C)c1=O)N2
growth: 86%

COc1ccc2sc3c(NCCCNCCO)nc4ccccc4c3c(=O)c2c1
growth: 30.9%

Cc1n(Cc2ccc3ccccc3n2)cc[n+]1Cc1ccc2ccccc2c1
growth: -23.5% (active)

CCCOC(=O)c1ccc([N+](=O)[O-])o1
growth: 113%

CN1C(=O)N(C)C2C1NN=c1s/c(=C\c3ccc(C(F)(F)F)cc3)c(=O)n12 (centres undefined)
growth: -2.71% (active)

Nc1nc(=S)c2ncn(C3OC(COC(=O)c4ccc(Cl)cc4)C(OC(=O)c4ccc(Cl)cc4)C3OC(=O)c3ccc(Cl)cc3)c2[nH]1 (centres undefined)
growth: 23.6%

CC(O)(CC(=O)CC(=O)c1ccccc1)c1ccccc1 (centres undefined)
growth: 94.9% and 101%

COc1ccc(/C=C/c2nc(-c3n[nH]c(=O)n3-c3ccccc3)c3ccccc3n2)cc1
growth: 100%

O=C(NCCCO)c1cc(Cl)ccc1O
growth: -12.2% (active)

O=c1[nH]c(-c2ccncc2)nc2sc3c(c12)CCCCCC3
growth: 99.2%

Cc1ccc(C)n1-c1ccsc1C(=O)NNC(=O)CCl
growth: 88%

CCNC(=O)N1CCc2c(Br)c3c(c(OC)c2C1Cc1ccc(OC)cc1)OCO3 (centres undefined)
growth: 19.2%

CCCCNC(=O)CC1=C(C)/C(=C/c2[nH]c(-c3ccc[nH]3)cc2OC)N=C1C
growth: 37.9%

O=C1Nc2ccccc2/C1=C/c1cn(C[C@@H](O)Cn2c3ccccc3c(=O)c3ccccc32)c2ccccc12
growth: 79.6%

N/C(=N\C(N)=N\c1nc2ccccc2s1)c1cnccn1
growth: -24.8% (active)

Cc1csc(-c2ccc3c(c2)COC3(CCCN(C)C)c2ccc(F)cc2)c1 (centres undefined)
growth: 31.1%

C[C@@H]1C=C2C(=O)O[C@@H]3CC[C@H](C1)[C@]23O
growth: 11.4%

Cc1cc(N(CCNc2ccnc3cc(Cl)ccc23)Cc2cccs2)nc(Cl)n1
growth: -65.2% (active)

COc1ccc(C(=O)n2cc(C=O)c3ccccc32)cc1
growth: 105%

COc1ccc(/C=C2\SC(=O)N(CN3CCN(c4cc5c(cc4F)c(=O)c(C(=O)O)cn5C4CC4)CC3)C2=O)cc1
growth: 108%

COc1ccc2c(c1)c(-c1nc(-c3c[nH]c4ncccc34)cs1)cn2CCO
growth: 1.57% (active)

COc1cc(-c2nc3occn3c2-c2ccnc(NCCCNS(=O)(=O)c3ccc(O)cc3)n2)ccc1F
growth: 91.4%

COC(=O)c1cc(=O)nc(N/N=C/c2ccco2)s1
growth: 61.7%

O=C(CCl)Nc1ccc2c(c1)C(=O)c1ccc(NC(=O)CCl)cc1C2=O
growth: -75.7% (active)

O=C(Nc1ccc(I)cc1F)c1cc(F)ccc1O
growth: -3.61% (active)

CCC(C#N)(CC)c1ccccc1
growth: 105%

OCC1OC(OC2C(O)C(CO)OC2(CO)OC2OC(CO)C(O)C(O)C2O)C(O)C(O)C1O (centres undefined)
growth: 112%

c1ccc(C(Nc2ccccn2)(c2ccccc2)c2ccccc2)cc1
growth: 52.7%

O=C(O)CCCn1c(SCc2c(Cl)cccc2Cl)nc2ccsc2c1=O
growth: -4.76% (active)

Cc1ccc(OCCCCCCNCCO)c(C)c1
growth: -15.9% (active)

C=C1C(=O)O[C@H]2[C@H]1CC/C(Cn1cc(-c3ccccc3)nn1)=C\CC[C@@]1(C)O[C@@H]21
growth: -38.5% (active)

CC[C@H](CO)Nc1ccc2ncc(C#Cc3cncc(C(=O)Nc4ccc(CN5CCN(C)CC5)c(C(F)(F)F)c4)c3)n2n1
growth: -67.8% (active)

CC/C(=C(\CC)c1ccc(OCC[N+](C)(C)C)cc1)c1ccc(OC)cc1
growth: 2.58% (active)

COc1cc(/C=N/Nc2ncnc3c2c(C)nn3-c2ccc(F)cc2)ccc1O
growth: 92%

Cc1ccc(-c2csc(NC(=O)CSc3nc(-c4ccccc4)cc(=O)[nH]3)n2)cc1
growth: 108%

O=C(Nc1nc2ccccc2s1)Nc1ccc([N+](=O)[O-])cc1Cl
growth: 89.9%

O=C1OC(c2ccc(-c3ccccc3)cc2)=C/C1=C/C=C/c1ccccc1
growth: 99.7%

Cn1ccnc1C(=O)/C=C/C=C/c1ccc(C(=O)Nc2ccc(F)cc2)cc1
growth: 35.3%

C[C@H](C(=O)N[C@@H](Cc1ccc(-c2ccccc2)cc1)C(=O)NC1CC(C)(C)NC(C)(C)C1)c1ccc(-c2ccccc2)c(F)c1
growth: -65.9% (active)

CC(C)(O)C#CC#CC(C)(C)O
growth: 97.7%

Cc1ccc(C(=O)c2ccc(CC(=O)N/N=C/c3cccc(O)c3O)n2C)cc1
growth: 54.9%

C=C(C)[C@@H]1CC=C2c3sc(-c4ccc(C)cc4)nc3C[C@@H](C)[C@]2(C)C1
growth: 108%

CN(C)Cc1cc(C(C)(C)CC(C)(C)C)ccc1O
growth: 100%

O=C(Nc1cccnc1Nc1ccc(Cl)cc1)c1cn(Cc2cccc(Oc3ccccc3)c2)nn1
growth: 63.3%

COc1cc(C(=O)n2nc(N3CCN(C)CC3)c3cc(N)ccc32)cc(OC)c1OC
growth: 0.604% (active)

O=C(O)C(O)C(O)C(=O)O.[NH-]C1CCCCC1[NH-].[Pt+2] (centres undefined)
growth: 95.5%

Cc1ccccc1-c1nc(C(Cl)Cl)nc2cc(-c3ccccc3)nn12
growth: 52.7%

COc1ccc(/C=C/C(=O)c2ccc([N+](=O)[O-])cc2)cc1
growth: 94.4%

CCCN1C(=O)N(CCC)C2C1NN=c1s/c(=C3\C(=O)N(C(C)C)c4ccccc43)c(=O)n12 (centres undefined)
growth: 35.7%

COc1cccc(-c2nn(-c3ccccc3)cc2-c2ccnc(NCCCNC(=O)c3ccc(F)cc3)c2)c1
growth: 13.7%

NC(=O)c1ccccc1NC(=O)c1ccccc1Cl
growth: 125%

Nc1c(C(=O)Nc2cccc(Cl)c2)sc2nc3c(cc12)CCCC3
growth: 74.2%

COc1ccc2[nH]cc(-c3noc(C(=O)c4cn(C)c5ccc(F)cc45)n3)c2c1
growth: 102%

CCn1cc2c(cc1=O)-c1nc3ccccc3c3ccnc(c13)C2=O
growth: 72.3%

COc1ccc(-c2cc(-c3nnc(SCC(=O)Nc4ccc(C(C)=O)cc4)o3)c3ccccc3n2)cc1
growth: 45.5%

CCCC1=NNC(=O)C1
growth: 115%

COc1cc(/C=C/c2cc(O)c(C(C)=O)c(O)c2)cc2c1O[C@]1(C)CC[C@@H](O)C(C)(C)[C@H]1C2
growth: 77.6%

O=C1/C(=C/c2ccc(F)cc2)CN(C(=O)CCN2CCC(=NO)CC2)C/C1=C\c1ccc(F)cc1
growth: -41.6% (active)

O=C(O)c1cccc(-n2ncc(Cl)c(Cl)c2=O)c1
growth: 74.5%

CC(=O)COc1ccc(Cl)cc1Cl
growth: 92.4%

CCOC(=O)C1=C(c2ccccc2)N=C2SC=C(c3ccc(Cl)cc3)N2C1c1ccc(Br)cc1 (centres undefined)
growth: 54.3%

COc1ccc2c(c1)C(C)Cc1c(Cl)ncnc1N2C (centres undefined)
growth: -47.7% (active)

CCOC(=O)CCCCCCCCC(=O)OCC
growth: 104%

CCOC(=O)Nc1ccc2c(c1)/C(=N\NC(N)=S)c1ccccc1-2
growth: 55.3% and 75.3%

CC1OC(OC2C(OC3CCC4(C)C(CCC5(C)C4CC=C4C6CC(C)(C)CCC6(CO)C(O)CC45C)C3(C)C)OC(C(=O)O)C(OC3OC(COC4OC(CO)C(O)C(O)C4O)C(O)C(O)C3O)C2O)C(O)C(O)C1O (centres undefined)
growth: -80.5% (active)

COc1ccc2nccc(Cl)c2c1
growth: 100%

C#COc1cccc(Nc2ncnc3ncc(NC(=O)CCl)cc23)c1
growth: 4.95% [6.25 µM] (active)

O=Cc1ccc(F)cc1
growth: 91%

Cc1nc2sc(C(=O)Nc3cccc(Cl)c3C)c(N)c2cc1C(O)c1ccccc1 (centres undefined)
growth: 18.5%

O=c1cc(-c2ccccc2)oc2c1ccc1ccccc12
growth: 80.1%

COc1ccc(/C=C2\CN(C(=O)C(Cl)Cl)C/C(=C\c3ccc(OC)c(OC)c3)C2=O)cc1OC
growth: -14.2% (active)

C=CCn1c(SCC(=O)c2ccc(Br)cc2)nnc1-c1c[nH]c2ccccc12
growth: 86.9%

COC(=O)/C=C1\Sc2cc(F)ccc2NC1=O
growth: 99.8%

COc1cc(NCCN=C(N)NC(N)=NC(C)C)c2ncccc2c1
growth: -46.5% (active)

CC(=O)NC1C(O[C@H]2C[C@H]3[C@@H]4CC=C5C[C@@H](O)CC[C@]5(C)[C@H]4CC[C@]3(C)[C@H]2[C@H](C)C(=O)CCC(C)C)OCC(O)C1O (some centres undefined)
growth: 51.6%

Cc1cccc(C)c1NC(=O)CSC(=S)N1CCCCC1
growth: 110%

c1ccc(N2CCN(c3nncc4ccccc34)CC2)nc1
growth: 93.3%

O=C1Nc2ccccc2C1=NC1CCCCC1
growth: 102%

CC(C)(C)[Si](C)(C)O[C@H]1C(=O)C=CN2CC=C[C@@H]12
growth: 99.4% [100 µM]

CC(C)C1CCCCC1O (centres undefined)
growth: 107%

Cc1nc(N)nc2c1CCC(Nc1ccccc1)S2 (centres undefined)
growth: 100%

Clc1cccc(CNc2c3ccccc3nc3ccccc23)c1
growth: -18.4% (active)

C=CCSC(CC)(CC)C(=O)NC
growth: 99.3%

O=C1/C(=C/c2ccc(O)cc2O)N=C2SCCCN12
growth: 96.1%

COc1ccc(CNCCCN2C(=O)c3ccc4c5c(ccc(c35)C2=O)C(=O)N(CCCNCc2ccc(OC)c(OC)c2OC)C4=O)c(OC)c1OC
growth: -94.8% (active)
